Test results reported in PubChem BioAssay AID1159580 (chemical genetic matrix, 2015).
Values joined by “and” are separate entries in the source; they are usually repeats but may differ in a detail not shown here. Equal values may be shown once. In all, about 5,500 compounds went through this assay and about 2,000 (36%) were called active. Roughly 18% stayed inconclusive and do not appear here. Cut-off read from the data, not from the text of the source: active = normalized growth mostly below about 0.91 (no sharp cut-off); inconclusive = no clear call, values can overlap the other calls; inactive = mostly above about 0.92. The list shows a part of the results.

Experiment: chemical genetic growth profiling, strain panel (AID 1159580);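 note: tested at 20 µM; growth read once vehicle control cultures reached saturation at 30 °C; 1 = growth at the plate median or of vehicle wells; lower values mean less growth of the strain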
Details: growth OD

Measured: normalized growth

NC(=O)CN1CCCC1=O
inactive: S. cerevisiae deletion strains, locus YKL009W, strain mrt4, stronger effect = lower value 1.01 | S. cerevisiae deletion strains, locus YKL068W, stronger effect = lower value 1 | S. cerevisiae deletion strains, locus YKL085W, strain MDH1 (second series), stronger effect = lower value 1.02 | S. cerevisiae deletion strains, locus YKL085W, strain MDH1, stronger effect = lower value 1.02 | S. cerevisiae deletion strains, locus YKL160W, strain elf1, stronger effect = lower value 0.967 | S. cerevisiae deletion strains, locus YKL190W, strain CNB1, stronger effect = lower value 1 | S. cerevisiae deletion strains, locus YKR001C, strain vps1, stronger effect = lower value 1.01 | S. cerevisiae deletion strains, locus YKR026C, strain gcn3, stronger effect = lower value 0.992 | S. cerevisiae deletion strains, locus YKR091W, strain srl3, stronger effect = lower value 0.995 | S. cerevisiae deletion strains, locus YLL001W, strain dnm1, stronger effect = lower value 0.958 | S. cerevisiae deletion strains, locus YLL026W, stronger effect = lower value 0.999 | S. cerevisiae deletion strains, locus YLL041C, strain sdh2, stronger effect = lower value 0.992 | S. cerevisiae deletion strains, locus YLR027C, strain aat2, stronger effect = lower value 0.999 | S. cerevisiae deletion strains, locus YLR039C, strain RIC1, stronger effect = lower value 1.01 | S. cerevisiae deletion strains, locus YLR058C, strain SHM2, stronger effect = lower value 1.01 | S. cerevisiae deletion strains, locus YLR102C, strain apc9, stronger effect = lower value 1.01 | S. cerevisiae deletion strains, locus YLR113W, strain HOG1, stronger effect = lower value 0.954 | S. cerevisiae deletion strains, locus YLR221C, strain rsa3, stronger effect = lower value 0.989 | S. cerevisiae deletion strains, locus YLR258W, strain gsy2, stronger effect = lower value 0.99 | S. cerevisiae deletion strains, locus YLR262C, strain YPT6 (second series), stronger effect = lower value 0.987 | S. cerevisiae deletion strains, locus YLR262C, strain YPT6, stronger effect = lower value 1.02 | S. cerevisiae deletion strains, locus YLR268W, strain sec22, stronger effect = lower value 1.01 | S. cerevisiae deletion strains, locus YLR320W, strain mms22, stronger effect = lower value 0.958 | S. cerevisiae deletion strains, locus YLR330W, strain CHS5, stronger effect = lower value 0.996 | S. cerevisiae deletion strains, locus YLR342W, strain FKS1 (second series), stronger effect = lower value 1.02 | S. cerevisiae deletion strains, locus YLR342W, strain FKS1, stronger effect = lower value 0.98 | S. cerevisiae deletion strains, locus YLR357W, strain rsc2, stronger effect = lower value 0.977 | S. cerevisiae deletion strains, locus YLR370C, strain arc18, stronger effect = lower value 0.99 | S. cerevisiae deletion strains, locus YLR371W, strain rom2, stronger effect = lower value 1.01 | S. cerevisiae deletion strains, locus YLR384C, strain iki3, stronger effect = lower value 0.977 | S. cerevisiae deletion strains, locus YLR418C, strain cdc73, stronger effect = lower value 1.01 | S. cerevisiae deletion strains, locus YML016C, strain PPZ1, stronger effect = lower value 0.999 | S. cerevisiae deletion strains, locus YML032C, strain rad52, stronger effect = lower value 1.01 | S. cerevisiae deletion strains, locus YML120C, strain ndi1, stronger effect = lower value 0.983 | S. cerevisiae deletion strains, locus YML124C, strain tub3, stronger effect = lower value 1.01 | S. cerevisiae deletion strains, locus YMR058W, strain fet3, stronger effect = lower value 0.988 | S. cerevisiae deletion strains, locus YMR078C, strain ctf18, stronger effect = lower value 1 | S. cerevisiae deletion strains, locus YMR125W, strain sto1, stronger effect = lower value 0.996 | S. cerevisiae deletion strains, locus YMR129W, stronger effect = lower value 1 | S. cerevisiae deletion strains, locus YMR205C, strain PFK2, stronger effect = lower value 0.973 | S. cerevisiae deletion strains, locus YMR223W, strain ubp8, stronger effect = lower value 1.01 | S. cerevisiae deletion strains, locus YMR231W, strain pep5, stronger effect = lower value 0.997 | S. cerevisiae deletion strains, locus YMR263W, strain SAP30, stronger effect = lower value 0.993 | S. cerevisiae deletion strains, locus YMR307W, strain GAS1, stronger effect = lower value 1.06 | S. cerevisiae deletion strains, locus YNL067W, strain RPL9B, stronger effect = lower value 1.01 | S. cerevisiae deletion strains, locus YNL071W, strain lat1, stronger effect = lower value 0.991 | S. cerevisiae deletion strains, locus YNL128W, strain TEP1, stronger effect = lower value 1.05 | S. cerevisiae deletion strains, locus YNL153C, strain GIM3, stronger effect = lower value 0.979 and 1.17 | S. cerevisiae deletion strains, locus YNL175C, strain NOP13, stronger effect = lower value 0.997 | S. cerevisiae deletion strains, locus YNL183C, strain NPR1, stronger effect = lower value 0.915 | S. cerevisiae deletion strains, locus YNL197C, strain WHI3, stronger effect = lower value 1.01 | S. cerevisiae deletion strains, locus YNL209W, strain ssb2, stronger effect = lower value 0.998 | S. cerevisiae deletion strains, locus YNL224C, strain SQS1, stronger effect = lower value 0.995 | S. cerevisiae deletion strains, locus YNL233W, strain BNI4, stronger effect = lower value 0.985 | S. cerevisiae deletion strains, locus YNL248C, strain rpa49, stronger effect = lower value 0.982 | S. cerevisiae deletion strains, locus YNL250W, strain rad50, stronger effect = lower value 1 | S. cerevisiae deletion strains, locus YNL271C, strain bni1, stronger effect = lower value 1.01 | S. cerevisiae deletion strains, locus YNL298W, strain CLA4, stronger effect = lower value 1.03 | S. cerevisiae deletion strains, locus YNL307C, strain MCK1, stronger effect = lower value 1.03 | S. cerevisiae deletion strains, locus YNL322C, strain KRE1 (second series), stronger effect = lower value 0.992 | S. cerevisiae deletion strains, locus YNL322C, strain KRE1, stronger effect = lower value 1 | S. cerevisiae deletion strains, locus YNR049C, strain mso1, stronger effect = lower value 0.99 | S. cerevisiae deletion strains, locus YNR052C, strain pop2, stronger effect = lower value 1.01 | S. cerevisiae deletion strains, locus YOL006C, strain TOP1, stronger effect = lower value 1.04 | S. cerevisiae deletion strains, locus YOL012C, strain htz1 0.826 | S. cerevisiae deletion strains, locus YOL147C, strain pex11, stronger effect = lower value 1.01 | S. cerevisiae deletion strains, locus YOR001W, strain rrp6, stronger effect = lower value 1.01 | S. cerevisiae deletion strains, locus YOR061W, strain CKA2, stronger effect = lower value 1.01 | S. cerevisiae deletion strains, locus YOR069W, strain VPS5, stronger effect = lower value 1.01 | S. cerevisiae deletion strains, locus YOR070C, strain gyp1, stronger effect = lower value 0.993 | S. cerevisiae deletion strains, locus YOR080W, strain dia2, stronger effect = lower value 0.994 | S. cerevisiae deletion strains, locus YOR083W, strain WHI5 (second series), stronger effect = lower value 0.99 | S. cerevisiae deletion strains, locus YOR083W, strain WHI5, stronger effect = lower value 0.968 | S. cerevisiae deletion strains, locus YOR106W, strain vam3, stronger effect = lower value 0.967 | S. cerevisiae deletion strains, locus YOR136W, strain idh2, stronger effect = lower value 1 | S. cerevisiae deletion strains, locus YOR144C, strain elg1, stronger effect = lower value 0.998 | S. cerevisiae deletion strains, locus YOR184W, strain ser1, stronger effect = lower value 1 | S. cerevisiae deletion strains, locus YOR231W, strain MKK1, stronger effect = lower value 0.984 | S. cerevisiae deletion strains, locus YOR265W, strain rbl2, stronger effect = lower value 0.992 | S. cerevisiae deletion strains, locus YOR270C, strain vph1, stronger effect = lower value 0.97 | S. cerevisiae deletion strains, locus YOR290C, strain snf2, stronger effect = lower value 0.99 | S. cerevisiae deletion strains, locus YOR316C, strain cot1, stronger effect = lower value 1.02 | S. cerevisiae deletion strains, locus YPL051W, strain arl3, stronger effect = lower value 0.99 | S. cerevisiae deletion strains, locus YPL055C, strain LGE1, stronger effect = lower value 0.968 | S. cerevisiae deletion strains, locus YPL078C, strain atp4, stronger effect = lower value 0.979 | S. cerevisiae deletion strains, locus YPL106C, strain sse1, stronger effect = lower value 0.958 | S. cerevisiae deletion strains, locus YPL240C, strain hsp82, stronger effect = lower value 0.999 | S. cerevisiae deletion strains, locus YPL241C, strain CIN2, stronger effect = lower value 1.01 and 1 | S. cerevisiae deletion strains, locus YPL256C, strain CLN2, stronger effect = lower value 0.979 | S. cerevisiae deletion strains, locus YPR119W, strain clb2, stronger effect = lower value 1 | S. cerevisiae deletion strains, locus YPR141C, strain kar3, stronger effect = lower value 1.01 | S. cerevisiae deletion strains, locus YPR163C, strain tif3, stronger effect = lower value 1.01 | S. cerevisiae deletion strains, locus YPR167C, strain met16, stronger effect = lower value 1 | S. cerevisiae deletion strains, strain wtn01, stronger effect = lower value 1.01 | S. cerevisiae strains, strain wild type, stronger effect = lower value 1
